Test results reported in PubChem BioAssay (Tox21).
Records with an inconclusive call do not appear. Activity calls are given as the source filed them. Unless noted, the call rests on the fitted dose curve; in most records, active means well fitted curve in the direction sought with a large enough effect in the repeat runs; inconclusive means weak or mixed curves; inactive means no such curve, though single readings can be large; an effect the other way counts as inactive or inconclusive.

Experiments:
[1] = qHTS assay to identify small molecule agonists of the estrogen receptor alpha (ER-alpha) signaling pathway in the presence of an antagonist - cell viability counter screen (AID 1259386);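 further: cells exposed to compounds for 22 h at 37 °C before the viability read; nearly all actives have a fitted effect of over 30% in size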; further: potency means the concentration at half of the fitted maximal effect; on activity change, negative = cytotoxicity: series mostly up to about 92 µM
Method in brief: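 The test measures whether compounds kill ER-alpha reporter cells (VM7Luc4E2) under antagonist co-treatment (ICI-182,780, 10.0nM). Fluorescence from CellTiter-Fluor is read after a 22hr exposure.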

[2] = biological target: Progesterone receptor (Homo sapiens) (UniProt P06401); assay: qHTS assay to identify small molecule agonists of the progesterone receptor (PR) signaling pathway (AID 1346784; calls by dose curve; further: nearly all actives have a fitted effect of over 30% in size)
Method in brief: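 Agonist mode, quantitative HTS format in a HEK 293T line expressing a UAS-controlled beta-lactamase reporter; 16 hr compound exposure at 37C in 2% charcoal-stripped FBS, then LiveBLAzer B/G FRET fluorescence.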

[3] = qHTS assay to identify small molecule antagonists of the TGF-beta/Smad signaling pathway - cell viability counter screen (AID 1346824); further: nearly all actives have a fitted effect of over 50% in size
Method in brief: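 SBE-bla HEK 293T cells were plated overnight at 37 C, then given compounds in DMSO plus TGF-beta1 (added as 0.25 ng/mL solution) for 5 hr. After the bla read, CellTiter-Glo was added to the same wells and luminescence read after 30 min at room temperature.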

[4] = qHTS assay to identify small molecule agonists of the TGF-beta/Smad signaling pathway - cell viability counter screen (AID 1346829); further: top concentration of the series differs between compounds; nearly all actives have a fitted effect of over 45% in size
Method in brief: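 HEK 293T SBE-bla line, 5 hr compound exposure at 37 C, multiplexed CellTiter-Glo viability read by luminescence.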

[5] = biological target: Thyrotropin-releasing hormone receptor (Homo sapiens) (UniProt P34981); assay: qHTS assay to identify small molecule antagonists of the thyrotropin-releasing hormone receptor (TRHR) signaling pathway (AID 1346877; active means well fitted inhibition curve with a large enough effect in the repeat runs, not every such curve was filed as active; further: series mostly up to about 51 µM)
Method in brief: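 Overnight-plated (18 h, 37 °C) HEK293 cells expressing TRHR were dye-loaded 2 h, treated with compound, then stimulated with TRH at 1 nM final. Fluorescence intensity was captured every second for 3 min.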

[6] = biological target: Thyrotropin-releasing hormone receptor (Homo sapiens) (UniProt P34981); assay: qHTS assay to identify small molecule agonists of the thyrotropin-releasing hormone receptor (TRHR) signaling pathway (AID 1346891; calls by dose curve;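 further: HEK293 cells expressing TRHR with calcium dye readout; series mostly up to about 58 µM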)
Method in brief: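 Agonist-mode calcium mobilisation screen: TRHR-transfected HEK293 cells cultured overnight (18 h), dye-loaded for 2 h at 37 °C, exposed to compounds, and monitored by fluorescence for 3 min.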

[7] = biological target: Progesterone receptor (Homo sapiens) (UniProt P06401); assay: qHTS assay to identify small molecule antagonists of the progesterone receptor (PR) signaling pathway (AID 1346795; active means well fitted inhibition curve with a large enough effect in the signal ratio in the repeat runs, not every such curve was filed as active; the % refers to the signal ratio; further: potency means the concentration at half of the fitted maximal effect)
Method in brief: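 HEK293T PR-UAS-bla reporter cells in charcoal-stripped serum (2%) received compound after a 6 hr settling period, followed by R5020 agonist at 1 nM final; 16 hr incubation preceded the FRET substrate step and fluorescence measurement.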

[8] = qHTS assay to identify small molecule antagonists of the progesterone receptor (PR) signaling pathway - cell viability counter screen (AID 1346798); further: series mostly up to about 92 µM; nearly all actives have a fitted effect of over 50% in size
Method in brief: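 Same-well multiplex: after 16 hr at 37C with compound and R5020 stimulation, HEK293T cells carrying a UAS-bla reporter received LiveBLAzer substrate (2 hr RT), then CellTiter-Glo (30 min RT) for luminescent viability.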

[9] = qHTS assay to identify small molecule agonists of the progesterone receptor (PR) signaling pathway - cell viability counter screen (AID 1346799; calls by dose curve; further: nearly all actives have a fitted effect of over 45% in size)
Method in brief: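 Counter screen for cytotoxicity: compound-treated PR-UAS-bla HEK293T cells (16 hr, 37C, 5% CO2) were assayed with CellTiter-Glo, luminescence measured after 30 min at room temperature.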

[10] = qHTS assay to identify small molecule agonists of the TGF-beta/Smad signaling pathway (AID 1346859; active means well fitted activation curve with a large enough effect in the signal ratio in the repeat runs, not every such curve was filed as active; the % refers to the signal ratio; further: series mostly up to about 77 µM)
Method in brief: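 Smad-responsive beta-lactamase reporter cells (HEK 293T) received compounds from DMSO stocks after overnight attachment, were incubated 5 hr, then treated 2 hr with FRET substrate before dual-emission fluorescence measurement (405 nm excitation).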
On the % scale 0 is the no-effect control and ±100 the full control effect.

Sequence of Progesterone receptor (Homo sapiens) (P06401 whole entry, looked up): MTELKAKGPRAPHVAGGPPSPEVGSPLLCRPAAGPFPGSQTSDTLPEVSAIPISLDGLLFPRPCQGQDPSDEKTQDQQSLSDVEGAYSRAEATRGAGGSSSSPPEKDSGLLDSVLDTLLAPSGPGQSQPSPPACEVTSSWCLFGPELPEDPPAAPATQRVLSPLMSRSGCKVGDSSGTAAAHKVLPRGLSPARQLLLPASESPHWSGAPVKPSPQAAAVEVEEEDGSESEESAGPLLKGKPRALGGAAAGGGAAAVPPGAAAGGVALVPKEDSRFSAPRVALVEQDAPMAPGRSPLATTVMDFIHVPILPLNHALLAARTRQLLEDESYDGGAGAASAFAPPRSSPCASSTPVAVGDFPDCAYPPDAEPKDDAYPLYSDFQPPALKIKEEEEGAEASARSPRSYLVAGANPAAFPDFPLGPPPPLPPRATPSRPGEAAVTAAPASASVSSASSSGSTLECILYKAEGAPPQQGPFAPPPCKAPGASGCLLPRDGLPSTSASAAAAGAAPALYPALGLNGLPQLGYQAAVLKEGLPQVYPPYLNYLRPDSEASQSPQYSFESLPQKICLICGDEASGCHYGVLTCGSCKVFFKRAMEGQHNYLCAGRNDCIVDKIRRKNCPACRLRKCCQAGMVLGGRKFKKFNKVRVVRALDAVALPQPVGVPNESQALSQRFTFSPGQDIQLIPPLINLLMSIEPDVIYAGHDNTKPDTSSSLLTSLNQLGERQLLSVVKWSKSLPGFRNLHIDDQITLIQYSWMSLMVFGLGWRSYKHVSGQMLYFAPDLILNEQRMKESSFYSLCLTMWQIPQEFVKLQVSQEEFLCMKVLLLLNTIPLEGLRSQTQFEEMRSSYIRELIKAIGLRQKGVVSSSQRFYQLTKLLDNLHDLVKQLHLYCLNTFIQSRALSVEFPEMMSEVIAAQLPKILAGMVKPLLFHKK
Sequence of Thyrotropin-releasing hormone receptor (Homo sapiens) (P34981 whole entry, looked up): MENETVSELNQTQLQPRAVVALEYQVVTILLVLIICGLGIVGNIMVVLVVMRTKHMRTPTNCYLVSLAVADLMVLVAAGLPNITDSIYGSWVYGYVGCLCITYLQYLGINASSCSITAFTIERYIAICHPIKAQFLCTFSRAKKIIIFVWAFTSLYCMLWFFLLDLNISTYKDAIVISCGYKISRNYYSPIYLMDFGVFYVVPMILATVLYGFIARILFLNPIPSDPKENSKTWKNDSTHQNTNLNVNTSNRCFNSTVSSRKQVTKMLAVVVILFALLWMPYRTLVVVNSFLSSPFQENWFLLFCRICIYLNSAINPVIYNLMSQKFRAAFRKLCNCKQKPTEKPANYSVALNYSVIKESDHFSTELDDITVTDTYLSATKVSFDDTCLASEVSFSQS

COc1ccc(-c2nc3ccc(C4=NNC(=O)CC4C)cc3[nH]2)cc1 (centres undefined)
inactive: Potency [1] | Potency [2] | Potency [3] | outcome [4] | outcome [5] | Potency [6]

COc1ccc(C)cc1[N+](=O)[O-]
inactive: Potency [1] | Potency [7] | Potency [8] | Potency [9] | Potency [3] | outcome [4] | Potency [10] | outcome [5] | Potency [6]

CCCNCC(O)COc1ccccc1C(=O)CCc1ccccc1 (centres undefined)
inactive: Potency [1] | Potency [2] | outcome [4] | Potency [10] | outcome [5] | Potency [6]

CCCCCCCCCCCCCCOS(=O)(=O)O
inactive: Potency [1] | Potency [2] | Potency [3] | outcome [4] | Potency [10] | outcome [5] | Potency [6]

CN(C)c1ccc(CCO)cc1
inactive: Potency [1] | Potency [2] | Potency [9] | Potency [3] | outcome [4] | Potency [10]

CCCCCCCN
inactive: Potency [1] | Potency [7] | Potency [8] | Potency [9] | Potency [3] | outcome [4] | Potency [10] | outcome [5] | Potency [6]

CC(=O)[O][Al][O]C(C)=O
inactive: Potency [1] | Potency [7] | Potency [8] | Potency [3] | outcome [4] | Potency [10]

COCCCN1CCC(NC(=O)c2cc(Cl)c(N)c3c2OCC3)CC1
inactive: Potency [1] | Potency [7] | Potency [8] | Potency [9] | Potency [3] | outcome [4] | Potency [10]

CCn1cc(C(=O)O)c(=O)c2cnc(N3CCNCC3)nc21
inactive: Potency [1] | Potency [7] | Potency [8] | Potency [9] | outcome [4] | outcome [5] | Potency [6]

CC1=CCCC(C)(C)C12CCC(C)O2 (centres undefined)
inactive: Potency [1] | Potency [7] | Potency [8] | Potency [3] | outcome [4] | Potency [10] | outcome [5] | Potency [6]

O=S(c1cc(Cl)cc(Cl)c1O)c1cc(Cl)cc(Cl)c1O
inactive: Potency [1] | Potency [2] | Potency [9] | Potency [3] | outcome [4] | Potency [10] | outcome [5] | Potency [6]

O=C(Nc1ccc(S(=O)(=O)N2CCOCC2)cc1)c1cc(Cl)ccc1NS(=O)(=O)c1ccc(Cl)s1
inactive: Potency [1] | Potency [2] | Potency [9] | Potency [3] | outcome [4] | outcome [5] | Potency [6]

CC(=O)OC[C@H]1O[C@@H](n2ncc(=O)[nH]c2=O)[C@H](OC(C)=O)[C@@H]1OC(C)=O
inactive: Potency [1] | Potency [2] | Potency [3] | outcome [4] | Potency [10] | outcome [5] | Potency [6]

CN(C)c1ccc(/C=C/c2ccc([N+](=O)[O-])cc2)cc1
inactive: activity change, negative = cytotoxicity [1] 3.06% [at 8.39 µM] | activity change, negative = inhibition [7] -17.2% [at 8.39 µM] | activity change, negative = cytotoxicity [8] -5% [at 8.39 µM] | activity change, negative = cytotoxicity [9] -0.149% [at 8.39 µM] | viability change, negative = cytotoxic [3] -3.22% [at 6.97 µM] | activity change, negative = cytotoxicity [4] 8.79% [at 6.97 µM] | activation [10] -9.78% [at 6.97 µM] | activity, negative = inhibition [5] -0.61% [at 4.65 µM] | activation [6] 0.993% [at 5.23 µM]

Cc1oc2c(NC(=O)c3c(Cl)cccc3Cl)cccc2c1C(C)(C)O
inactive: Potency [1] | Potency [8] | Potency [3] | outcome [4] | Potency [10] | outcome [5] | Potency [6]
active: Potency [7] 24.3 µM

O=C(O)c1ccc(S(=O)(=O)O)cc1C(=O)O
inactive: Potency [1] | Potency [7] | Potency [8] | Potency [9] | outcome [4] | Potency [10] | outcome [5] | Potency [6]

COc1ccc(C(=O)c2ccc(OC)cc2O)c(O)c1
inactive: Potency [1] | Potency [2] | outcome [4] | outcome [5] | Potency [6]

CCCCCCCC/C=C\CCCCCCCC(=O)OCC
inactive: Potency [1] | Potency [7] | Potency [8] | Potency [3] | outcome [4] | Potency [10] | outcome [5] | Potency [6]

CCCCCCc1ccc(-c2ccc(C#N)cc2)cc1
inactive: Potency [1] | Potency [8] | Potency [3] | outcome [4] | Potency [10]
active: Potency [7] 21.3 µM

COc1cc(C(=O)OCCCN2CCCN(CCCOC(=O)c3cc(OC)c(OC)c(OC)c3)CC2)cc(OC)c1OC
inactive: Potency [7] | Potency [8] | Potency [9] | Potency [3] | outcome [4] | Potency [10] | outcome [5] | Potency [6]
active: Potency [1] 13.3 µM

Cc1oc(-c2ccccc2)nc1CCOc1cccc2c1ccn2CCC(=O)O
active: Potency [1] 19.3 µM
inactive: Potency [2] | Potency [3] | outcome [4]

CCNc1cc(O)ccc1C
inactive: Potency [1] | Potency [7] | Potency [8] | Potency [9] | outcome [4] | Potency [10] | outcome [5] | Potency [6]

CCO[Si](CCCCl)(OCC)OCC
inactive: Potency [1] | Potency [2] | Potency [3] | outcome [4] | Potency [10] | outcome [5] | Potency [6]

Cc1nn(C)c(Oc2ccccc2)c1/C=N/OCc1ccc(C(=O)OC(C)(C)C)cc1
active: Potency [1] 0.0863 µM
inactive: Potency [2] | Potency [3] | outcome [4] | Potency [10] | outcome [5] | Potency [6]

Cc1ccc(C(=O)Oc2ccc(C(O)CNC(C)(C)C)cc2OC(=O)c2ccc(C)cc2)cc1 (centres undefined)
inactive: Potency [1] | Potency [7] | Potency [8] | Potency [9] | Potency [3] | outcome [4] | outcome [5] | Potency [6]

OC[C@H]1O[C@@H](OCCc2ccc(O)cc2)[C@H](O)[C@@H](O)[C@@H]1O
inactive: Potency [1] | Potency [7] | Potency [8] | Potency [9] | Potency [3] | outcome [4] | Potency [10] | outcome [5] | Potency [6]
